AHR activator: activates the human aryl hydrocarbon receptor. AID 2796. AHR-responsive luciferase reporter cells, luminescence. activation, % at 5 µM. 320,000 compounds, 2.5% hits; in the data active = activation above about 47%;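 note: 0% = vehicle wells and 100% = reference agonist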
SENP6 block: SENP6 protease inhibition; inhibition, % at 10 µM; 330,000 compounds, 1.8% hits; Recombinant SENP6 catalytic domain, aminoluciferin luminescence; AID 2599;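 active = inhibition above about 50% at the single tested dose, limit read from the data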;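 note: plate controls were DMSO wells with enzyme for no effect and DMSO wells lacking enzyme for full effect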
SENP8 block-1: SENP8 (human) protease inhibition; Q96LD8; recombinant SENP8, Nedd8 substrate fluorescence; inhibition, % at 20 µM; 360,000 compounds, 0.64% hits; AID 602440; in the data active = inhibition mostly above about 40%, no sharp cut-off; inactive = mostly below about 27%
EBI2 block: antagonists of human EBI2 receptor. P32249. EBI2 beta-arrestin recruitment, luminescence, 7a,25-OHC stimulated. inhibition, % at 5 µM. 360,000 compounds, 0.81% hits. AID 651636; in the data active = inhibition above about 38%;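 note: enzyme fragment complementation signal reports receptor beta-arrestin coupling in cells; 0% = agonist plus DMSO wells and 100% = wells without agonist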
Target sequence (P32249 whole entry, looked up, the tested form may be a part): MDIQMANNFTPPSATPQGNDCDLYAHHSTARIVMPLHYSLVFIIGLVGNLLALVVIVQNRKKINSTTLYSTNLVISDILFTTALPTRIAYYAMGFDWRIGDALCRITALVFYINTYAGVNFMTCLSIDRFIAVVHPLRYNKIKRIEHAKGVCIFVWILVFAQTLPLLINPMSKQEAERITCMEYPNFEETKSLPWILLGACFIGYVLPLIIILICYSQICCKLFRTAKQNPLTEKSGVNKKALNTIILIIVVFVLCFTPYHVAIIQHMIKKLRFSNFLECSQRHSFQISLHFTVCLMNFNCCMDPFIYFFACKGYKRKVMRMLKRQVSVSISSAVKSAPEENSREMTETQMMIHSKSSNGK
SENP7 block: inhibitors of human SENP7 protease | inhibition, % at 5 µM | recombinant SENP7, Z-RLRGG-aminoluciferin luminescence, 40 min | 330,000 compounds, 1.5% hits | Q9BQF6;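 active = inhibition above about 50% at the single test dose, limit read from the data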;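 note: plate controls were DMSO with enzyme for no effect and no enzyme buffer wells for full effect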
SENP8 block-2: blocks the human protease SENP8 | purified SENP8, Z-RLRGG-aminoluciferin cleavage, luminescence | inhibition, % at 10 µM | 330,000 compounds, 1.2% hits | AID 2540; in the data active = inhibition above about 50%
SENP8 confirm: human SENP8 inhibition, confirmed. inhibition, % at 12.5 µM. Recombinant SENP8, Z-RLRGG-aminoluciferin luminescence, 60 min. 6,200 compounds, 40% hits. AID 488912. shares compounds with SENP7 block;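 active = mean inhibition across replicates above about 50%, limit read from the data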
SENP6 confirm: confirmation of human SENP6 protease inhibitors | inhibition, % at 12.5 µM | 6,200 compounds, 58% hits | shares compounds with SENP7 block | recombinant SENP6, Z-RLRGG-aminoluciferin luminescence
SENP7 confirm: human SENP7 inhibition, confirmed. 6,200 compounds, 69% hits. recombinant SENP7, Z-RLRGG-aminoluciferin luminescence, 40 min. shares compounds with SENP7 block. inhibition, % at 12.5 µM
Casp3 select: selectivity test for SENP inhibitors: human caspase-3 inhibition | shares compounds with SENP7 block | inhibition, % at 12.5 µM | purified caspase-3, Z-DEVD-aminoluciferin luminescence, 60 min | 6,200 compounds, 60% hits;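 active = mean inhibition above about 50%, limit read from the data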;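 note: plate controls were enzyme with DMSO for no effect and wells without caspase-3 for full effect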
Target sequence (P42574 28-227 limits assumed): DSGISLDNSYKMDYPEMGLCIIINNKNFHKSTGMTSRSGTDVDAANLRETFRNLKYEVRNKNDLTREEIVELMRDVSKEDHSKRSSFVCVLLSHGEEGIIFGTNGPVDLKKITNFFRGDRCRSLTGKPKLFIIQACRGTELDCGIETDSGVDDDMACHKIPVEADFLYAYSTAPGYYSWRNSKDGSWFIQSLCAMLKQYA
Luc interf: interferes with luciferase luminescence in SENP counter-screen; AID 488919; shares compounds with SENP7 block; inhibition, % at 12.5 µM; Pre-incubated SENP8/Z-RLRGG-aminoluciferin, luciferase luminescence interference; 6,200 compounds, 39% hits;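 active = mean inhibition above about 50% when retested at one dose, limit read from the data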;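 note: plate controls were DMSO wells with completed reaction for no effect and substrate without enzyme for full effect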
Starred values were filed as active, the others as inactive; nt = no result shown. Rows were chosen to be rich in hits. Some 5% of all compounds tested hit in one or more screens of this group.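 Rule for the calls, unless noted: active = mean inhibition above about 50% in the one-dose retest (limit read from the data); inactive = the rest.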

SMILES	AHR activator	SENP6 block	SENP8 block-1	EBI2 block	SENP7 block	SENP8 block-2	SENP8 confirm	SENP6 confirm	SENP7 confirm	Casp3 select	Luc interf
CCCOc1ccc(C(=O)NC(=S)Nc2nc3ccccc3s2)cc1	82.0*	2.7	26.5	2.6	91.9*	-6.2	5.0	10.5	15.9	5.1	12.1
CC1(C)CNC(=O)c2sc(NC(=O)c3ccccc3)nc2C1	22.3	3.8	6.4	-25.0	-6.0	-6.4	nt	nt	nt	nt	nt
CN(C)c1cccc(Oc2nc3c(c(=O)n(C)c(=O)n3C)n2C)c1	15.1	7.4	-10.4	0.8	3.5	9.6	nt	nt	nt	nt	nt
COc1ccc(-c2nnc(SCC(=O)c3cccs3)o2)cc1	24.4	24.1	14.7	-3.1	56.0*	27.2	15.7	36.0	83.0*	54.9*	10.4
Cc1ccc(N=Nc2c(C)[nH]n(C(N)=S)c2=O)cc1C	51.0*	89.6*	57.3*	-1.8	78.2*	77.8*	61.2*	54.3*	67.2*	73.2*	15.9
NC(=O)C12C(=O)NC(=O)C1(C(=O)O)C21CCCC1 (configuration not stated)	nt	nt	14.8	-2.3	nt	nt	nt	nt	nt	nt	nt
O=C(c1cnn(-c2ccccc2)c1)c1ccc2ccccc2c1O	4.6	7.1	14.3	-8.8	85.6*	41.2	11.8	16.4	-0.1	27.2	0.9
N#CCCCC#Cc1ccc2c(c1)COc1c3ccccc3nn1-2	-9.3	93.2*	13.0	2.2	89.1*	90.3*	51.1*	96.1*	65.8*	67.8*	12.7
O=C(N/N=C/c1ccccc1Cl)c1nc2ccc([N+](=O)[O-])cc2c(=O)[nH]1	8.7	57.2*	-50.3	-29.8	46.1	74.9*	46.6	52.8*	47.9	50.4*	44.7
NC(=O)NC(=O)COC(=O)c1cccc(NS(=O)(=O)/C=C/c2ccccc2)c1	-1.8	-3.7	1.0	-12.9	5.7	13.9	nt	nt	nt	nt	nt
COc1ccc(C(=O)Nc2sc3c(c2C(=O)O)CC(C)(C)OC3)cc1	1.0	62.6*	-277.8	-13.6	43.4	43.9	8.2	55.9*	0.0	50.2*	1.9
O=C(c1cc(-c2ccc(Cl)cc2)on1)N1CCCCCC1	-1.4	2.7	0.9	18.7	24.9	-3.8	nt	nt	nt	nt	nt
COc1ccc(/C=N/NC(=O)c2ccoc2C)cc1O	6.2	75.6*	-29.1	-6.4	67.2*	-5.3	68.5*	67.4*	88.9*	89.9*	72.7*
C=C(C)CNC(=O)c1ccc2nc(Cc3ccc(OC)cc3)oc2c1	10.1	49.0	33.4	5.8	50.9*	16.6	39.5	39.2	75.3*	65.7*	48.3
O=C(NCCN1CCC(n2c(=O)[nH]c3ccccc32)CC1)c1cccc(F)c1	nt	nt	29.8	-4.1	nt	nt	nt	nt	nt	nt	nt
CN1CCN(c2nc(-c3ccc(C(C)(C)C)cc3)nc3ccccc23)CC1	45.8	54.2*	32.3	6.2	8.0	33.6	30.7	27.6	34.6	47.5	20.9
O=C(CNC(=S)N(Cc1ccccc1)Cc1cccnc1)N1CCOCC1	-0.4	-20.1	19.9	-4.6	4.2	6.2	nt	nt	nt	nt	nt
COc1ccc(-c2ccc(SC)nn2)cc1	-7.0	94.9*	-0.7	2.8	100.0*	94.5*	98.2*	98.9*	102.1*	98.2*	79.5*
O=C(c1cc2ccccc2o1)c1cccs1	20.6	11.3	2.4	-20.8	71.7*	50.5*	49.5	74.8*	93.2*	68.3*	57.7*
O=C(O)CSc1nc2c(cnn2-c2ccccc2)c(=O)n1-c1ccc(Br)cc1	-0.6	55.8*	19.3	-12.5	3.4	41.3	40.2	37.3	24.4	9.5	59.7*
Cn1c(CNc2ccc(F)cc2)nc2ccccc21	nt	79.7*	19.5	13.9	77.9*	57.7*	72.1*	71.9*	92.2*	87.3*	74.6*
O=C1NC(=S)N/C1=C/c1cccc([N+](=O)[O-])c1	1.3	-8.7	3.5	-11.9	1.0	-8.8	nt	nt	nt	nt	nt
CCNC(=S)NNC(=O)c1cc(-c2cccc(C)c2)nc2ccccc12	7.9	84.7*	-64.9	0.1	71.7*	80.8*	89.5*	90.3*	98.2*	96.0*	91.9*
Clc1ccc(OCc2nc(-c3ccncc3)no2)c(Cl)c1	0.5	55.2*	18.8	2.4	24.5	4.8	34.3	25.3	64.9*	26.5	41.9
Nc1ccc(-c2cnc3ccccc3n2)cc1	0.7	62.1*	-99.9	-4.9	62.2*	54.6*	59.0*	55.0*	85.5*	75.4*	60.6*
SMILES	AHR activator	SENP6 block	SENP8 block-1	EBI2 block	SENP7 block	SENP8 block-2	SENP8 confirm	SENP6 confirm	SENP7 confirm	Casp3 select	Luc interf
CC(=NCCc1ccccc1)C1=C(O)CCC1=O	0.6	-14.3	13.9	-12.7	4.8	-3.7	nt	nt	nt	nt	nt
Cn1c(C(=O)O)cc2cc(Oc3ccccc3)ccc21	-0.7	80.2*	-24.7	-16.8	12.8	63.9*	7.0	66.3*	82.4*	70.8*	71.7*
O=S1(=O)N[C@H](Cc2ccccc2)COc2cc(N3CCN(Cc4ccccc4F)CC3)ccc21	nt	nt	-1.4	8.6	nt	nt	nt	nt	nt	nt	nt
COc1ccc(/C=C(\C#N)C(=O)OCC(=O)Nc2ccc(-c3nc4ccc(C)cc4s3)cc2)cc1	-6.5	-1.4	-424.8	6.7	53.2*	16.1	23.6	20.0	44.7	25.8	54.2*
c1ccc(OCCN2CCNCC2)cc1	nt	nt	19.3	8.0	nt	nt	nt	nt	nt	nt	nt
COc1ccc(C2CC(c3cccc(C(F)(F)F)c3)=NN2c2ccc(S(N)(=O)=O)cc2)cc1 (configuration not stated)	nt	nt	-371.0	5.5	3.2	nt	nt	nt	nt	nt	nt
CSc1ccc(/C=C/C(=O)c2ccc(O)cc2)cc1	0.0	81.0*	-172.7	28.8	34.0	73.7*	68.7*	63.8*	41.6	23.4	49.6
CC(C)n1c(=O)c2ccccc2n1Cc1cn(Cc2cccs2)nn1	nt	nt	-367.4	-3.4	nt	nt	nt	nt	nt	nt	nt
CC1(C)Cc2c(sc(NC(=O)c3ccccc3)c2C(=O)O)CO1	4.0	-16.1	-49.3	-12.2	44.1	63.8*	76.9*	69.3*	86.1*	82.4*	59.4*
O=C(/C=C\Nc1ccccn1)c1ccccc1	42.8	95.3*	-208.8	0.0	96.7*	89.9*	95.8*	96.5*	101.8*	97.0*	94.4*
O=C1/C(=C\c2ccco2)CCC/C1=C\c1ccco1	9.3	-71.6	-21.8	3.6	-0.4	0.8	nt	nt	nt	nt	nt

Compound activity from PubChem.
